Test results: PubChem BioAssay (Tox21)
Results filed as inconclusive are left out. The source made the active and inactive calls. Unless noted, calls follow the shape of the dose curve; as a rule, active = well fitted curve in the direction sought with a large enough effect in the repeat runs; inconclusive = weak or mixed curves; inactive = no such curve, though single readings can be large; an effect the other way counts as inactive or inconclusive.

Assays:
[1] = target: Thyrotropin-releasing hormone receptor (Homo sapiens) (UniProt P34981); experiment: qHTS assay to identify small molecule agonists of the thyrotropin-releasing hormone receptor (TRHR) signaling pathway (AID 1346891; calls by dose curve;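 also: HEK293 cells expressing TRHR with calcium dye readout; series mostly up to about 58 µM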)
How it was run: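 Overnight-plated (18 h, 37 °C, 5% CO2) TRHR-Hek293 cells; 2 h calcium dye at 37 °C; compound in DMSO; 3-min kinetic fluorescence read.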

[2] = Human pregnane X receptor (PXR) small molecule agonists, qHTS cell viability counter screen (AID 1346977); also: nearly all actives have a fitted effect of over 50% in size
How it was run: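 After a 5hr pre-incubation, PXR-Luc HepG2 cells received compounds plus positive control in DMSO and were kept 24hr at 37C. Cell viability was quantified by fluorescence from CellTiter-Fluor added for the final hour.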

[3] = Caspase-3/7 induction in CHO-K1 cells by small molecules, qHTS cell viability counter screen (AID 1346979); also: nearly all actives have a fitted effect of over 35% in size
How it was run: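 Multiplexed with Caspase-Glo 3/7 in CHO-K1 cells, this counter screen added CellTiter-Fluor after 16hr of compound exposure and recorded fluorescence 1hr later.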

[4] = Caspase-3/7 induction in CHO-K1 cells by small molecules, qHTS assay (AID 1346980); also: nearly all actives have a fitted effect of over 15% in size
How it was run: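 Wild-type cells were seeded at 1,500 per well and settled 5 hr at 37 C, 5% CO2, then exposed to DMSO-dissolved compounds for 17 hr. Caspase-Glo 3/7 reagent was added, and luminescence was read after 30min at room temperature.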

[5] = Caspase-3/7 induction in HepG2 cells by small molecules, qHTS cell viability counter screen (AID 1346981); also: series mostly up to about 92 µM; nearly all actives have a fitted effect of over 30% in size
How it was run: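 Multiplexed with the caspase-3/7 assay: HepG2 cells, 16 hr compound treatment, CellTiter-Fluor viability detection by fluorescence.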

[6] = target: Nuclear receptor subfamily 1 group I member 2 (Homo sapiens) (UniProt O75469); experiment: Human pregnane X receptor (PXR) small molecule agonists, qHTS assay (AID 1346982); also: nearly all actives have a fitted effect of over 35% in size; also: potency is read from the fitted curve at half-maximal effect
How it was run: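 We seeded PXR-Luc HepG2 cells in assay medium containing 5% charcoal-stripped FBS, added compounds 5 hr later, incubated 24 hr, and read luminescence with ONE-Glo reagent.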

[7] = Caspase-3/7 induction in HepG2 cells by small molecules, qHTS assay (AID 1346978); also: nearly all actives have a fitted effect of over 15% in size
How it was run: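 Wild-type HepG2 cells (2,000/well) were settled 5 h at 37 C, 5% CO2, then exposed to compounds in DMSO for 17 h. Caspase-3/7 activity was read by luminescence 30 min after adding Caspase-Glo 3/7 reagent at room temperature.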

[8] = target: Nuclear receptor subfamily 1 group I member 2 (Rattus norvegicus) (UniProt Q9R1A7); experiment: Rat pregnane X receptor (rPXR) activation by small molecules, qHTS assay (AID 1346983); conditions: rPXR luciferase reporter cells, One-Glo luminescence, 24 h; max activation: hits give high values; also: nearly all actives have a fitted effect of over 20% in size
How it was run: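 Cell-based rPXR luciferase reporter assay, 2,000 cells per well, rested 5hr at 37 C before compound addition in DMSO, then 24 hr at 37 C. One-Glo reagent was added and luminescence read after 30 min at room temperature.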

[9] = target: Nuclear receptor subfamily 1 group I member 2 (Homo sapiens) (UniProt O75469); experiment: CYP3A4 induction through human pregnane X receptor (PXR) by small molecules, qHTS assay (AID 1346984); also: nearly all actives have a fitted effect of over 40% in size
How it was run: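 qHTS, concentration-response format: HepG2 DPX-2 line, PXR/CYP3A4-luc. Exposure 24 h, 37C. Substrate Luciferin-IPA 3uM final, 3 h. Detection One-Glo, 30 min RT.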

[10] = target: Nuclear receptor subfamily 1 group I member 2 (Homo sapiens) (UniProt O75469); experiment: Human pregnane X receptor (PXR) activation by small molecules, qHTS assay (AID 1346985); also: nearly all actives have a fitted effect of over 40% in size
How it was run: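 DPX-2 cells (HepG2 co-transfected with a PXR response element and a CYP3A4-promoter luciferase construct) were seeded at 2,000 per well, rested 5 hr at 37C, then exposed to DMSO-dissolved compounds for 24 hr. Activation was read as luciferase luminescence.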
% is scaled to controls: 0 for no effect and ±100 for the full control effect.

Sequence of Thyrotropin-releasing hormone receptor (Homo sapiens) (P34981 whole entry, looked up): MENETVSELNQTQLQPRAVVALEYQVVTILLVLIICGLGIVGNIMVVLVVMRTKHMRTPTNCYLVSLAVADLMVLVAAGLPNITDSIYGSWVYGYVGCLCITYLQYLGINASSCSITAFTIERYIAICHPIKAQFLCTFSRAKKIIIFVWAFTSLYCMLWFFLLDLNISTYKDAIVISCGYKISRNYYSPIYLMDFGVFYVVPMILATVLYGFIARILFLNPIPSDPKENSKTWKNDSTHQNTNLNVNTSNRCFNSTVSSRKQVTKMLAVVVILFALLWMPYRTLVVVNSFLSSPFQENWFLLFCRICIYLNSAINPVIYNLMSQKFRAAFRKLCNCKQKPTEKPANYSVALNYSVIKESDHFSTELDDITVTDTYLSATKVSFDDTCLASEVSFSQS
Sequence of Nuclear receptor subfamily 1 group I member 2 (Rattus norvegicus) (Q9R1A7 whole entry, looked up): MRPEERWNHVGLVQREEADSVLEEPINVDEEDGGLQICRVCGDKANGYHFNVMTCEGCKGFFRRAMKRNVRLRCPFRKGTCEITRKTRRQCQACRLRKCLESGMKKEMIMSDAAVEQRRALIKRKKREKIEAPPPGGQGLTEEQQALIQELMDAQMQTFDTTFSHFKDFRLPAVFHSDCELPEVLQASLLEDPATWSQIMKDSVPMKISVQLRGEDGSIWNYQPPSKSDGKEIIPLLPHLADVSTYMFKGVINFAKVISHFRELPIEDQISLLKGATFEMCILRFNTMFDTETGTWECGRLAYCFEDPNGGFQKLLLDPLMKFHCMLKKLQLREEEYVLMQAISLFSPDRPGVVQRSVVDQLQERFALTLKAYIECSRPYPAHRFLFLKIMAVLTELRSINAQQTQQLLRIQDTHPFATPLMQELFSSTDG
Sequence of Nuclear receptor subfamily 1 group I member 2 (Homo sapiens) (O75469 whole entry, looked up): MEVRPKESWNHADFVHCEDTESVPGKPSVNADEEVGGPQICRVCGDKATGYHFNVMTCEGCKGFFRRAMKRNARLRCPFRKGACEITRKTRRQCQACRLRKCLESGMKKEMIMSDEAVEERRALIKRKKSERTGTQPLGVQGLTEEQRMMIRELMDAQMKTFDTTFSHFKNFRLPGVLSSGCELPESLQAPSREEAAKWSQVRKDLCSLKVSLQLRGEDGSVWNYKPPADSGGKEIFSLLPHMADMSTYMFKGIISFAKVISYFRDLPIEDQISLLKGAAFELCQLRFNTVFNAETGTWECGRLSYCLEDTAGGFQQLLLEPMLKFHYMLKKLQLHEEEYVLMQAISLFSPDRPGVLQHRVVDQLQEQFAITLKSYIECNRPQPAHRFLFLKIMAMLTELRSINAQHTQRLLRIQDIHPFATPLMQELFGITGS

CC(C=O)Cc1ccc(C(C)C)cc1 (configuration not stated)
inactive: outcome [1] | Potency [2] | Potency [3] | outcome [4] | outcome [5] | Potency [6]

CC(C)=CCC/C(C)=C/C(=O)O
inactive: outcome [1] | Potency [2] | outcome [7] | Potency [3] | outcome [4] | Potency [6]

COCCOC(=O)CC#N
inactive: outcome [1] | Potency [2] | Potency [3] | outcome [4] | outcome [5]

c1ccc(SCCSc2ccccc2)cc1
active: Potency [6] 7.63 µM
inactive: outcome [1] | Potency [2] | outcome [7] | Potency [3] | outcome [4]

CC(C)[C@H](N)C(=O)OCCOCn1cnc2c(=O)[nH]c(N)nc21
inactive: outcome [1] | Potency [2] | outcome [7] | Potency [3] | outcome [4] | Potency [6] | max activation [8] -4.04% | Potency [9] | Potency [10]

C=C(C)C(=O)NCCCN(C)C
inactive: outcome [1] | Potency [2] | Potency [3] | outcome [4] | outcome [5] | Potency [6]

COC(=O)c1ccc(C(=O)OC)c(C(=O)OC)c1
inactive: Potency [2] | outcome [7] | Potency [3] | outcome [4] | outcome [5]

NS(=O)(=O)c1cc2c(cc1Cl)NC(CSCc1ccccc1)=NS2(=O)=O
inactive: outcome [1] | Potency [2] | Potency [3] | outcome [4] | outcome [5] | Potency [6] | max activation [8] -1.07% | Potency [9] | Potency [10]

C=C(C)[C@H]1CC=C(C)CC1
active: Potency [6] 61.1 µM
inactive: Potency [2] | outcome [7] | Potency [3] | outcome [4] | outcome [5]

NC(=O)c1ncn([C@@H]2O[C@H](CO)[C@@H](O)[C@H]2O)c1N
inactive: outcome [1] | Potency [2] | Potency [3] | outcome [4] | outcome [5] | Potency [6] | max activation [8] 0.984% | Potency [9] | Potency [10]

NS(=O)(=O)c1cc2c(cc1C(F)(F)F)NC(Cc1ccccc1)NS2(=O)=O (configuration not stated)
inactive: outcome [1] | Potency [2] | Potency [3] | outcome [4] | outcome [5] | max activation [8] -1.57% | Potency [9] | Potency [10]

COc1nc(C)nc(N)n1
inactive: outcome [1] | Potency [2] | outcome [4] | outcome [5] | Potency [6]

NCCN1CCNC1=O
inactive: Potency [2] | outcome [7] | Potency [3] | outcome [4] | outcome [5] | Potency [6]

C1CCCCCCCCCCC1
inactive: activation [1] 1.06% [at 11.8 µM] | activity change, negative = cytotoxicity [2] 4.48% [at 19 µM] | activity change, negative = cytotoxicity [3] 2.86% [at 19 µM] | caspase-3/7 activation [4] 0.0072% [at 19 µM] | activation [6] 7.58% [at 19 µM]

Cc1c(C)n(CCN(C)C)c2ccc(C(=O)OCCN(C)C)cc12
inactive: outcome [1] | outcome [4] | outcome [5] | max activation [8] 6.74% | Potency [9]

NC(=O)c1ncn([C@@H]2O[C@H](CO)[C@@H](O)[C@H]2O)c1O
inactive: outcome [1] | Potency [2] | Potency [3] | outcome [4] | Potency [6] | max activation [8] -0.429% | Potency [9] | Potency [10]

CC1=CC(C)C(C=O)C(C)C1 (configuration not stated)
inactive: Potency [2] | outcome [7] | Potency [3] | outcome [4] | outcome [5] | Potency [6]

CC(=O)c1ccc(C)cc1
inactive: outcome [1] | Potency [2] | Potency [3] | outcome [4] | outcome [5] | Potency [6]

CCCC(C)CO (configuration not stated)
inactive: Potency [2] | outcome [7] | Potency [3] | outcome [4] | outcome [5] | Potency [6]

O=C(O)c1ccccc1S
inactive: Potency [2] | outcome [7] | Potency [3] | outcome [4]

CCCCc1ccc(N)cc1
inactive: Potency [2] | outcome [7] | Potency [3] | outcome [4] | outcome [5] | Potency [6]

Oc1cc(O)c2c(c1)O[C@H](c1ccc(O)c(O)c1)[C@H](O)C2
inactive: Potency [2] | outcome [7] | Potency [3] | outcome [4] | outcome [5]

C=CCSCC1Nc2cc(Cl)c(S(N)(=O)=O)cc2S(=O)(=O)N1 (configuration not stated)
inactive: outcome [1] | Potency [2] | Potency [3] | outcome [4] | outcome [5] | max activation [8] 0.305%

CCCCCCCCN(C)CCCCCCCC
inactive: Potency [2] | outcome [7] | Potency [3] | outcome [4] | outcome [5] | Potency [6]

C=C(C)C(=O)NCCC[N+](C)(C)C
inactive: Potency [2] | outcome [7] | Potency [3] | outcome [4] | outcome [5] | Potency [6]

CC(C)N1C(=O)c2ccccc2C1=O
inactive: Potency [2] | outcome [7] | Potency [3] | outcome [4] | outcome [5] | Potency [6]

O=C1C(CCS(=O)c2ccccc2)C(=O)N(c2ccccc2)N1c1ccccc1 (configuration not stated)
inactive: outcome [1] | Potency [2] | Potency [3] | outcome [4] | outcome [5] | max activation [8] -2.19%
